Test results from PubChem BioAssay AID2685 (National Center for Advancing Translational Sciences (NCATS), 2010).
The campaign covered roughly 320,000 compounds. About 2,100 (0.66%) were called active. Another 53% or so got no clear call; they are omitted. Calls follow the shape of the dose curve; as a rule, active = well fitted inhibition curve with a large enough effect in the signal ratio, with a control signal flat (not every such curve was filed as active); inconclusive = small, poorly fitted or top-dose-only effect, or effect the other way, or a change in a side signal; inactive = flat fitted curve, though single readings scatter; the % refers to the signal ratio. Only a selection was taken, and actives are over-represented in it overall.

Test: qHTS Assay for Lipid Storage Modulators in Drosophila S3 Cells;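 as to cell number change: cells counted by Cell Tracker Red CMTPX staining in the red channel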; as to lipid storage change, negative = inhibition: % is scaled to controls: 0 for no effect and ±100 for the full control effect
Conditions: BODIPY lipid droplet fluorescence, 18-24 h, cells fed with added oleic acid; cell number change: measured here: cell count max response; series mostly up to 46.1 µM; lipid storage change, negative = inhibition: at the top concentration
In short: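 Drosophila S3 cells got compounds at several concentrations plus oleic acid (400 uM solution). Laser-scanning cytometry with 488 nm excitation read lipid droplets at 500-530 nm and cells at 575-640 nm. Percent activity was relative to 20 uM Triacsin C.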
Potency is read from the fitted curve at half-maximal effect.

| Structure (SMILES) | lipid storage change, negative = inhibition | cell number change [%] | Potency | outcome |
| --- | --- | --- | --- | --- |
| CC(C)(C)n1ncc2c(=O)n(Cc3c(F)cccc3Cl)cnc21 | 0.516% (inactive) | 4.75 |  |  |
| CC(C)(C)OC(=O)N1CCC[C@H]1c1nnc(SCc2ccccc2)o1 | 7.68% (inactive) | 10.4 |  |  |
| Cc1cccc(N2C(=O)c3ccc(C(=O)Nc4c[nH]c(=O)[nH]c4=O)cc3C2=O)c1 | 2.68% (inactive) | -0.423 |  |  |
| Cc1cc(C)n(CCC(=O)N=Nc2c(O)[nH]c3ccc(Br)cc23)n1 | 4.25% (inactive) | -11.1 |  |  |
| CCN(CC)CCCNC(=S)N(Cc1cccnc1)Cc1cc2cc(C)ccc2[nH]c1=O | 11.3% (inactive) | 5.5 |  |  |
| CN1C(C(=O)NCc2ccco2)CC2Cn3c(nc4cc5ccccc5cc43)C21 (stereo unspecified) | 11.7% (inactive) | 2.89 |  |  |
| Cc1ccc(S(=O)(=O)Nc2ccc3nc(C)sc3c2)c(C)c1 |  | 24.9 | 10.3 µM (active) |  |
| COc1ccc(NC(=O)C2CCCN2C(=O)NCc2ccccc2)cc1OC (stereo unspecified) | 2.15% (inactive) | 1.64 |  |  |
| O=C1c2cccc3c(N4CCCCC4)ccc(c23)C(=O)N1c1ccccn1 | 22% (inactive) | 12.6 |  |  |
| Cc1ccc(NC(=O)c2cc(S(=O)(=O)NCCC3=CCCCC3)ccc2F)cc1 | -15.8% (inactive) | -3.48 |  |  |
| O=C(c1cccc(Cl)c1)N1CCCC(C(=O)N2CCCCCC2)C1 (stereo unspecified) |  | -0.867 |  | inactive |
| N#Cc1ccc(C(CC(=O)O)N2Cc3ccccc3C2=O)cc1 (stereo unspecified) | 1.6% (inactive) | 6.48 |  |  |
| COc1cc(C)nc(NCc2ccccc2)n1 |  |  |  | inactive |
| N#C/C(=C\c1cccs1)C(=O)NCc1ccccc1 | -2.68% (inactive) | -1.86 |  |  |
| FC(F)(F)c1nnc(-c2ccccc2)nc1N1CCOCC1 |  |  |  | inactive |
| O=C(/C=C/c1ccc2c(c1)OCO2)Nc1nncs1 | 2.26% (inactive) | 12.8 |  |  |
| Cc1cc(C(=O)Nc2ccccc2C(=O)O)ccc1NC(=O)COc1cccc([N+](=O)[O-])c1 | 12.2% (inactive) | 6.05 |  |  |
| O=C1NC2(CCSC2)C(=O)N1CC(=O)N(Cc1ccccc1)C1CCS(=O)(=O)C1 (stereo unspecified) | -0.0384% (inactive) | 1.14 |  |  |
| CCC(C)(C)n1nnnc1C(c1cccc(C#N)c1)N1CCN(c2cccc(C)c2C)CC1 (stereo unspecified) | -4.77% (inactive) | 0.845 |  |  |
| CC(C)CCN(C(=S)Nc1cccc(C(F)(F)F)c1)C(C)c1ccccn1 (stereo unspecified) |  | -20.3 | 32.6 µM (active) |  |
| COc1ccc(C(C[N+](=O)[O-])n2nc(C)cc2C)cc1 (stereo unspecified) |  | -16.7 | 5.17 µM (active) |  |
| Cc1cc[n+](Cc2ccc([N+](=O)[O-])cc2)cc1 | -6.36% (inactive) | -4.93 |  |  |
| CC(C)(C)C1CCC(=O)N(CCSc2ccccc2)CC1 (stereo unspecified) |  | -4.53 | 6.51 µM (active) |  |
| COc1ccc(C=O)cc1Cn1ccnc1C | -6.92% (inactive) | -21.5 |  |  |

| Structure (SMILES) | lipid storage change, negative = inhibition | cell number change [%] | Potency | outcome |
| --- | --- | --- | --- | --- |
| Cc1ccc2nc(-c3ccc4c(c3)NC(=O)CO4)cn2c1 | 2.78% (inactive) | 4.69 |  |  |
| CC(C)(C)NC(=O)COC(=O)c1cc(S(=O)(=O)N2CCCCC2)ccc1N1CCOCC1 | -8.17% (inactive) |  |  |  |
| COCCn1c(=S)[nH]c2cc(C(=O)NC(C)C)ccc2c1=O |  |  |  | inactive |
| COc1cccc(/C=C2\SC(=S)N(CCC(=O)N3CCCCC3CCO)C2=O)c1 (stereo unspecified) |  | -19.7 | 8.2 µM (active) |  |
| COC(=O)Cc1c(C)nc2nc(NCc3cccc([N+](=O)[O-])c3)[nH]n2c1=O |  | 22.4 |  | inactive |
| NC(=O)C1CCN(C(=O)CSc2nc3ccccc3s2)CC1 |  | 5.89 | 16.4 µM (active) |  |
| c1ccc(Cc2cc[n+](Cc3ccccn3)cc2)cc1 | 4.93% (inactive) | 3.79 |  |  |
| COc1ccc(S(=O)(=O)Nc2ccccc2N2CCOCC2)cc1[N+](=O)[O-] |  | 0.857 |  | inactive |
| CN(C)CCn1c2ccccc2c2nc3ccc([N+](=O)[O-])cc3cc21 |  | -46.5 | 7.31 µM (active) |  |
| C/C(CC(=O)Nc1cccc(C(F)(F)F)c1)=N\NC(=O)c1ccncc1 |  | -7.89 | 4.61 µM (active) |  |
| Cc1ccc(NC(=O)CCC(=O)n2nc(C)cc2C)c(C)c1 |  |  | 18.4 µM (active) |  |
| Cc1cc(NC(=O)c2cc([N+](=O)[O-])cc([N+](=O)[O-])c2)no1 | -20.4% (inactive) | 2.37 |  |  |
| Cc1cccc(C(=O)Nc2nnc(S(=O)(=O)N3CCOCC3)s2)c1 | -27.6% (inactive) | -0.612 |  |  |
| CC(NC(=O)c1cccc(N(C)C)c1)c1ccc(-n2ccnc2)cc1 (stereo unspecified) | -3.06% (inactive) |  |  |  |
| CSc1nnc(-c2ccccc2)c(-c2ccccc2)n1 | 11.7% (inactive) | -3.83 |  |  |
| O/N=C1\CCCc2c1nc(-c1ccccc1F)n2O |  |  |  | inactive |
| C=CCn1c(=O)c(C(=O)Nc2ccccc2C)c(O)c2ccccc21 |  | -12.3 | 18.4 µM (active) |  |
| Cc1ccc(-c2nc(CS(=O)CC(=O)NCCCc3ccccc3)c(C)o2)cc1 (stereo unspecified) |  | 13.7 |  | inactive |
| CCOC(=O)Cc1csc(NC(=O)/C=C/c2ccccc2Cl)n1 | 12.2% (inactive) | -1.33 |  |  |
| Cc1cccc(N2CCN(S(=O)(=O)c3ccc4c(c3)CCCN4C(=O)C3CCC3)CC2C)c1 (stereo unspecified) |  | -10.2 |  | inactive |
| CC(=O)Nc1ccc(C(=O)Nc2nc(-c3ccccn3)cs2)cc1 |  |  |  | inactive |
| Nc1nonc1C(=O)N/N=C/c1ccc(Br)o1 | -2.4% (inactive) | 5.25 |  |  |
| Cc1c(NC(=O)/C=C/c2ccc(S(=O)(=O)N3CCOCC3)cc2)c(=O)n(-c2ccccc2)n1C |  | 8.27 |  | inactive |
